Compounds without any hit were thinned out: in the full panel of roughly 79,000, 15% have a hit. The source made the active and inactive calls. Rule as the data show it: active = growth inhibition above about 70%; inactive = the rest.
Experiments:
[1] = NCI Yeast Anticancer Drug Screen. Data for the rad52 strain (AID 147);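 also: 0% = growth of vehicle-treated control cultures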; conditions: S. cerevisiae rad52 mutant growth inhibition, hits give high values
In short: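 Genetically altered yeast (DNA damage repair defect) treated with compound; inhibition calculated relative to vehicle.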

[2] = NCI Yeast Anticancer Drug Screen. Data for the wt1 strain (AID 149);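 also: 0% = growth of vehicle-treated wt1 cultures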; conditions: S. cerevisiae wt1 strain (SPY 50644) growth inhibition, hits give high values
In short: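 Growth inhibition read against vehicle controls after compound exposure of the wt1 yeast strain.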

[3] = NCI Yeast Anticancer Drug Screen. Data for the rad50EPP+ strain (AID 151);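 also: 0% = growth of vehicle-treated control cultures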; conditions: S. cerevisiae rad50 mutant strain, hits give high values
In short: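 Strain rad50EPP+; compound exposure; % growth inhibition vs vehicle.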

[4] = NCI Yeast Anticancer Drug Screen. Data for the mgt1 strain (AID 153); conditions: S. cerevisiae mgt1 mutant growth inhibition, hits give high values
In short: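 Read-out: yeast growth inhibition vs vehicle control. Strain mgt1, drawn from a panel altered in DNA damage repair or cell cycle control.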

[5] = NCI Yeast Anticancer Drug Screen. Data for the rad50 strain (AID 155);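 also: 0% = growth of vehicle-only cultures of the same strain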; conditions: S. cerevisiae rad50 strain growth inhibition, hits give high values
In short: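 Readout: growth inhibition relative to vehicle-treated cultures. Compound exposure was carried out in a genetically defined yeast strain deficient in DNA damage repair.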

[6] = NCI Yeast Anticancer Drug Screen. Data for the mec2-1 strain (AID 157); conditions: S. cerevisiae mec2-1 strain, hits give high values
In short: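 Cells of the genetically defined mec2-1 yeast strain are incubated with test compound. Inhibition of growth is calculated against vehicle-treated controls.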

[7] = NCI Yeast Anticancer Drug Screen. Data for the rad14 strain (AID 159);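 also: 0% = growth of vehicle-treated control cultures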; conditions: S. cerevisiae rad14 strain growth inhibition, hits give high values
In short: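 Growth inhibition vs vehicle controls; genetically altered yeast strain (DNA damage repair defect) treated with test compounds.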

[8] = NCI Yeast Anticancer Drug Screen. Data for the sgs1 mgt1 strain (AID 161);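 also: 0% = growth of cultures given vehicle only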; conditions: S. cerevisiae sgs1 mgt1 strain, hits give high values
In short: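 Read-out: growth inhibition vs vehicle controls. Cells: mutant yeast strain deficient in DNA damage repair.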

[9] = NCI Yeast Anticancer Drug Screen. Data for the CLN2oe strain (AID 163);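 also: 0% = growth of vehicle-only control cultures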; conditions: S. cerevisiae CLN2oe strain, hits give high values
In short: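 Strain altered in cell-cycle control, incubated with compound; growth compared to solvent-treated controls.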

[10] = NCI Yeast Anticancer Drug Screen. Data for the cln2 rad14 strain (AID 165);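 also: 0% = growth equal to vehicle treated cultures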; conditions: S. cerevisiae cln2 rad14 strain, hits give high values
In short: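 The screen exposed genetically defined yeast (cln2 rad14) to test compounds and scored growth inhibition relative to vehicle-treated controls.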

[11] = NCI Yeast Anticancer Drug Screen. Data for the bub3 strain (AID 167); conditions: S. cerevisiae bub3 mutant strain, hits give high values
In short: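 Readout: yeast growth inhibition, expressed relative to vehicle-only wells. The test organism is a mutant strain from a panel with lesions in DNA repair or checkpoint genes.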

[12] = NCI Yeast Anticancer Drug Screen. Data for the wt2 strain (AID 169);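 also: 0% = growth of vehicle-treated yeast cultures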; conditions: S. cerevisiae wt2 strain growth inhibition, hits give high values
In short: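 Steps: yeast strain treated with compound; growth recorded; inhibition calculated relative to cultures given vehicle alone.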

[13] = NCI Yeast Anticancer Drug Screen. Data for the mlh1 strain (AID 171);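 also: 0% = growth of vehicle-treated control cultures of the same strain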; conditions: S. cerevisiae mlh1 strain growth inhibition, hits give high values
In short: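 Yeast screen: mutant strain plus compound, growth scored against vehicle control wells.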

[14] = NCI Yeast Anticancer Drug Screen. Data for the sgs1 strain (AID 173);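 also: 0% = growth of vehicle-only control cultures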; conditions: S. cerevisiae sgs1 mutant, hits give high values
In short: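 Inhibition of yeast growth served as the measure. The mutant strain was treated with each compound, and growth was normalised to cultures receiving vehicle alone.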

[15] = NCI Yeast Anticancer Drug Screen. Data for the mlh1 rad18 strain (AID 175); conditions: S. cerevisiae mlh1 rad18 strain growth inhibition, hits give high values
In short: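 Compound-treated yeast growth, normalised to vehicle controls. Strain bears defined DNA repair mutations.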

[16] = NCI Yeast Anticancer Drug Screen. Data for the rad18 strain (AID 177); conditions: S. cerevisiae rad18 mutant growth inhibition, hits give high values
In short: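 Inhibition values reflect reduced yeast growth compared with vehicle-treated controls, using a strain engineered with a DNA damage repair defect.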

[17] = at 5.0 µM (retest, dose inferred, filed as 0.5)
[18] = at 50.0 µM (retest, dose inferred, filed as 5.0)

Measured: growth inhibition

Clc1ccccc1C1OC1c1ccccc1Cl (stereo not drawn)
inactive: [1]; at 1.2 µM -29% | [1]; at 3.7 µM -38% | [1]; at 11.0 µM -61% | [1]; at 33.0 µM -18% | [1]; at 100.0 µM -32% | [2]; at 1.2 µM -65% | [2]; at 3.7 µM -49% | [2]; at 11.0 µM -61% | [2]; at 33.0 µM -52% | [2]; at 100.0 µM -26% | [3]; at 1.2 µM -86% | [3]; at 3.7 µM -56% | [3]; at 11.0 µM -40% | [3]; at 33.0 µM 20% | [4]; at 1.2 µM -60% | [4]; at 3.7 µM -90% | [4]; at 11.0 µM -65% | [4]; at 33.0 µM -35% | [4]; at 100.0 µM -27% | [5]; at 1.2 µM -66% | [5]; at 3.7 µM -62% | [5]; [17] 57% | [5]; at 11.0 µM -73% | [5]; at 33.0 µM -51% | [5]; at 50.0 µM 38.6% | [5]; at 100.0 µM 14% | [6]; at 1.2 µM -92% | [6]; at 3.7 µM -86% | [6]; [17] 55% | [6]; at 11.0 µM -94% | [6]; at 33.0 µM -75% | [6]; at 50.0 µM 21.9% | [6]; at 100.0 µM -37% | [7]; at 1.2 µM -46% | [7]; at 3.7 µM -46% | [7]; at 11.0 µM -50% | [7]; at 33.0 µM -43% | [7]; at 100.0 µM -9% | [8]; [17] -17% | [8]; at 50.0 µM 44.9% | [9]; at 1.2 µM -3% | [9]; at 3.7 µM 7% | [9]; at 11.0 µM -1% | [9]; at 33.0 µM -1% | [9]; at 100.0 µM 8% | [10]; [17] 37% | [10]; at 50.0 µM 13.6% | [11]; at 1.2 µM -56% | [11]; at 3.7 µM -53% | [11]; [17] 0% | [11]; at 11.0 µM -47% | [11]; at 33.0 µM -42% | [11]; at 50.0 µM 41.6% | [11]; at 100.0 µM -6% | [12]; at 1.2 µM -49% | [12]; at 3.7 µM -71% | [12]; at 11.0 µM -69% | [12]; at 33.0 µM -46% | [12]; at 100.0 µM -16% | [13]; at 1.2 µM -69% | [13]; at 3.7 µM -69% | [13]; at 11.0 µM -35% | [13]; at 33.0 µM -50% | [13]; at 100.0 µM 24% | [14]; at 1.2 µM -78% | [14]; at 3.7 µM -72% | [14]; at 11.0 µM -81% | [14]; at 33.0 µM -38% | [14]; at 100.0 µM 18%
active: [3]; at 100.0 µM 70% | [5]; [18] 100% | [6]; [18] 99% | [8]; [18] 98% | [10]; [18] 99% | [11]; [18] 98%

N#C/C(=C\c1cccc(OCc2ccccc2)c1)c1ccc([N+](=O)[O-])cc1
active: [5]; [18] 97% | [6]; [18] 96% | [15]; [18] 98%
inactive: [1]; at 1.2 µM -24% | [1]; at 3.7 µM -19% | [1]; at 11.0 µM -26% | [1]; at 33.0 µM -28% | [1]; at 100.0 µM -37% | [2]; at 1.2 µM -18% | [2]; at 3.7 µM -4% | [2]; at 11.0 µM -22% | [2]; at 33.0 µM -28% | [2]; at 100.0 µM -33% | [3]; at 1.2 µM -66% | [3]; at 3.7 µM -49% | [3]; at 11.0 µM -63% | [3]; at 33.0 µM -82% | [3]; at 100.0 µM -88% | [4]; at 1.2 µM -35% | [4]; at 3.7 µM -29% | [4]; at 11.0 µM -61% | [4]; at 33.0 µM -53% | [4]; at 100.0 µM -71% | [5]; at 1.2 µM -5% | [5]; at 3.7 µM -25% | [5]; [17] 53% | [5]; at 11.0 µM -22% | [5]; at 33.0 µM -23% | [5]; at 50.0 µM 10.9% | [5]; at 100.0 µM -23% | [6]; at 1.2 µM -88% | [6]; at 3.7 µM -74% | [6]; [17] 61% | [6]; at 11.0 µM -81% | [6]; at 33.0 µM -91% | [6]; at 50.0 µM 14.2% | [6]; at 100.0 µM -96% | [7]; at 1.2 µM -43% | [7]; at 3.7 µM -48% | [7]; at 11.0 µM -24% | [7]; at 33.0 µM -51% | [7]; at 100.0 µM -84% | [8]; [17] -10% | [8]; [18] 43% | [8]; at 50.0 µM 27.9% | [9]; at 1.2 µM 11% | [9]; at 3.7 µM -17% | [9]; at 11.0 µM -28% | [9]; at 33.0 µM -31% | [9]; at 100.0 µM -39% | [10]; [17] 33% | [10]; [18] 43% | [10]; at 50.0 µM 0.05% | [11]; at 1.2 µM -28% | [11]; at 3.7 µM -42% | [11]; [17] -5% | [11]; at 11.0 µM -37% | [11]; at 33.0 µM -40% | [11]; [18] 29% | [11]; at 50.0 µM 61.1% | [11]; at 100.0 µM -60% | [12]; at 1.2 µM -34% | [12]; at 3.7 µM -43% | [12]; at 11.0 µM -49% | [12]; at 33.0 µM -61% | [12]; at 100.0 µM -75% | [13]; at 1.2 µM -44% | [13]; at 3.7 µM -41% | [13]; at 11.0 µM -51% | [13]; at 33.0 µM -64% | [13]; at 100.0 µM -72% | [14]; at 1.2 µM -39% | [14]; at 3.7 µM -47% | [14]; at 11.0 µM -64% | [14]; at 33.0 µM -54% | [14]; at 100.0 µM -59% | [15]; [17] 50% | [15]; at 50.0 µM 15.2% | [16]; at 1.2 µM -26% | [16]; at 3.7 µM -29% | [16]; at 11.0 µM -24% | [16]; at 33.0 µM -49% | [16]; at 100.0 µM -36%

From PubChem BioAssay (NCI)
